These results are taken from PubChem BioAssay AID441 (NMMLSC, 2006).

By inhibition is commonly meant the change of the read-out against control, counted positive when it falls.

In all, about 24,000 compounds went through this assay and about 70 (0.3%) were called active. Only a selection was taken, and actives are over-represented in it overall. Unmarked numbers belong to inactive results. Cut-off read from the data, not from the text of the source: active = inhibition above about 30%; inconclusive = no clear call, values can overlap the other calls; inactive = below that.

Sequence of N-formyl peptide receptor 2 (Homo sapiens) (P25090 whole entry, looked up): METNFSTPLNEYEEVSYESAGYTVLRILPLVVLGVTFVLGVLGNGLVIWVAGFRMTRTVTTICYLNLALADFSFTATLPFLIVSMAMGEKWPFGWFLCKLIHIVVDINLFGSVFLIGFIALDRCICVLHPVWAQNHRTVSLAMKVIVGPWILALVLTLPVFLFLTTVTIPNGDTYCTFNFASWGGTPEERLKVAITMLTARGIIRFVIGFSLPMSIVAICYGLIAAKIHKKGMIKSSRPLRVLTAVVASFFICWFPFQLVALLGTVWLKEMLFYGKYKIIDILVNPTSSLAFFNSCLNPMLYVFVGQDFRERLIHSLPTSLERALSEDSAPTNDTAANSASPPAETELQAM

The assay has as its target N-formyl peptide receptor 2 (Homo sapiens) (UniProt P25090). The assay is described as follows: small molecules displacing FPRL1 fluorescent ligand – cell-based, FPR counter-screen, flow cytometry, primary screen (AID 441).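 Note: 0% = buffer alone and 100% = receptor blocker peptide.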 As to conditions: FPRL1-expressing cells, fluorescent ligand binding inhibition, active compounds read high, concentration not given here. (Counterscreens check selectivity or assay interference.)
For `CCOc1ccccc1NC(=O)c1cc(S(=O)(=O)N2CCC3(CC2)OCCO3)ccc1F`, the inhibition is -14.8%. The figure for `CCN(CCCNC(=O)C1CCN(S(=O)(=O)c2cnc[nH]2)CC1)c1ccccc1` is -1.3%; for `CCOC(=O)C1C(=O)C=C(c2ccc(OC)cc2)CC1c1ccco1` (configuration not stated) it is -6.4%; for `CCN1C(=O)/C(=C2/Sc3ccccc3N2CCCS(=O)(=O)O)SC1=S` it is 5.6%. As to `CC(C)COC(=O)C1C2C=CC3(CN(C(C)c4ccc(Br)cc4)C(=O)C13)O2` (configuration not stated), the inhibition was 17.2%. The figure for `O=C1NC(c2ccncc2)Nc2sc3c(c21)CCCC3` (configuration not stated) is 0.8%; for `C/C(=N\O)C1(C)N(O)C(C)(C)C(c2ccc(Br)cc2)=[N+]1[O-]` (configuration not stated) it is 1.1%. With `COc1ccc(CCNC(=O)CSc2nnc(CNC(=O)c3cccs3)o2)cc1OC` the figure was 1.2%; with `COCCCN1C(=O)C(=O)/C(=C(/O)c2ccc3c(c2)CC(C)O3)C1c1cccnc1` (configuration not stated), 28.3%. With `O=C(COC(=O)C12CC3CC(CC(C3)C1)C2)NCc1ccco1` the figure was 0.4%. As for `CCOC(=O)c1nnn(-c2nonc2OC)c1-c1ccccc1`, the inhibition is 5.9%. The figure for `CCOC(=O)c1ccc2[nH]c(C)c(CN3CCN(C)CC3)c(=O)c2c1` is -3.9%; for `COc1ccccc1C(=O)NCCn1cc(SCC(=O)NCc2ccco2)c2ccccc21` it is 2.6%. With `CCCS(=O)(=O)Nc1c(C(=O)O)[nH]c2ccccc12` the figure was 2.1%; with `C/C(=C(\C#N)C(=O)NCCCN1CCOCC1)N(C)C`, -7.6%. With `COc1ccc(NC(=O)CCNC(=O)Cn2ccc3ccccc3c2=O)c(OC)c1` the figure was -0.5%; with `O=C(CCSCCc1ccccn1)Nc1nccs1`, 0.5%. With `O=C(C1=C(O)C(=O)N(Cc2ccccc2)C1c1cccnc1)c1ccco1` (configuration not stated), the inhibition was 1.3%. With `Cc1cccc(Nc2ccccc2C(=O)NCc2ccco2)c1C` the figure was 34.3% (active); with `Cc1ccc(NC(=O)CN(C)S(=O)(=O)c2cnc[nH]2)cc1C`, -2.5%; with `COc1ccc(N2C(=O)CCC(C(=O)N(C)C3CCCCC3)C2c2ccc(OC)c(OC)c2)cc1` (configuration not stated), -4.6%. The figure for `COc1ccc(-c2ccc(Nc3ccc(S(=O)(=O)N4CCCC4)cc3)nn2)cc1OC` is 2.7%. The figure for `CCOC(=O)c1ccc(-n2c(C)nc3c(cnn3-c3ccccc3C)c2=O)cc1` is -6%; for `Cn1c(C(=O)N2CCC(C(N)=O)CC2)cc2c(=O)n(C)c3ccccc3c21` it is -1.2%; for `CC(=O)Nc1ccc(-c2cn3cccnc3n2)cc1` it is 2.3%. `O=C(CC1Oc2ccccc2NC1=O)NCCCN1CCN(Cc2ccccc2)CC1` (configuration not stated): the inhibition was -1.8%. The figure for `COc1ccc(CCNC(=O)c2ccc3c(c2)NC(=O)C(N2CCOCC2)S3)cc1OC` (configuration not stated) is 0.3%. For `O=C(NCCCN1CCN(Cc2ccccc2)CC1)C1CCN(S(=O)(=O)N2CCCC2)CC1`, the inhibition was 2%. The figure for `CCOC(=O)c1ccc(NC(=O)Cn2nnc(-c3ccc(C)cc3)n2)cc1` is 3.3%; for `Fc1ccccc1C(c1nnnn1Cc1ccc2c(c1)OCO2)N1CCN(Cc2ccccc2)CC1` (configuration not stated) it is 10.3%; for `O=C1NC2(CCCCC2)N=C1c1ccccc1` it is -5.4%. With `Cc1ccc(-n2nc3cc(Cl)c(NC(=O)c4ccco4)cc3n2)cc1` the figure was -4.7%. The figure for `O=C(CCN1C(=O)c2ccncc2C1=O)Nc1ccc2c(c1)OCCO2` is 9.6%.

Consider `CC1Cc2nc(SCC(=O)Nc3ccccc3F)n(C)c(=O)c2S1` (configuration not stated), for which the inhibition is -4.6%. Regarding `COC(=O)c1cn(C)c2ccc(S(=O)(=O)N3CC(C)CC(C)C3)cc2c1=O` (configuration not stated), the inhibition is 8.5%. The figure for `O=C(NCc1cccs1)c1ccc2c(c1)ncn2C1CCCC1` is 2.8%. Take `CC(=O)c1c(C)c[nH]c1C`: the inhibition was 6%.

For `O=C1CC(c2cccc(F)c2)C2=C(CCCC2=O)N1` (configuration not stated), the inhibition was 4.1%.

Turning to `O=C(CN1CCN(c2ccccc2F)CC1)c1ccc2c(c1)OCO2`, the inhibition is -9.1%. For `COc1cccc(Nc2nnc(SCC(=O)N3CC(C)OC(C)C3)s2)c1` (configuration not stated), the inhibition was -0.3%. Turning to `Cc1nc2ccccc2c2oc(C(=O)NCC3CCCO3)cc12` (configuration not stated), the inhibition is 3.5%.

In the case of `Cc1nnc(SCC(=O)N(C(C)C)C(C)C)nc1C`, the inhibition was -5.7%. The figure for `Cc1ccc(S(=O)(=O)N2C3C=CC(C3)C2C(=O)O)cc1` (configuration not stated) is 0.9%; for `C=CCNC(=O)CSc1nc2sc(C)c(C)c2c(=O)[nH]1` it is -8.9%; for `Cc1noc(C)c1S(=O)(=O)NCCc1ccc(S(N)(=O)=O)cc1` it is 3%. With `COc1cc2c(cc1OC)C(c1ccc(C)o1)CC(=O)N2` (configuration not stated) the figure was -0.6%; with `Cc1cc(N2C(=O)C(=O)/C(=C(/O)c3ccccc3)C2c2cccc(Br)c2)no1` (configuration not stated), -8.1%. The figure for `Cc1cccc(C2c3c(n(C)c(=O)n(C)c3=O)N=C3c4ccccc4C(=O)C32)c1` (configuration not stated) is -4.5%; for `COc1ccc(/C(O)=C2/C(=O)C(=O)N(CC3CCCO3)C2c2ccc(OC)c(OC)c2)cc1` (configuration not stated) it is -7.5%. Turning to `Cc1nc2ncnn2c(C)c1CCC(=O)N1CCN(C(=O)c2ccco2)CC1`, the inhibition is -3.3%. On to `COc1cccc(C(CC(=O)NCCN2CCOCC2)NS(=O)(=O)c2ccc(C)cc2)c1OC` (configuration not stated), for which the inhibition was 0.8%.

For `CN(C)/C=C1\C=C(c2ccccc2)OC1=O`, the inhibition is -0.8%. The figure for `CCCCN(CC)C(=O)CN(C)S(=O)(=O)c1cccc2nsnc12` is 1%; for `Cn1c(=O)c2[nH]c(NCC3CCCO3)nc2n(-c2ccccc2)c1=O` (configuration not stated) it is -0.4%. The figure for `c1ccc(Cc2nn3c(Cn4cnc5ccccc54)nnc3s2)cc1` is 4.2%; for `CCCSc1nc2c(c(=O)[nH]c(=O)n2C)n1CCc1ccccc1` it is 0.6%; for `O=C(CC(NCCN1CCOCC1)C(=O)O)Nc1cccc(Cl)c1` (configuration not stated) it is 4.9%. With `COc1ccc(NC(C)=O)cc1NC(=O)CN1CCN(c2ccccn2)CC1` the figure was -0.9%.

Take `COc1ccc(-c2nnc(SCC(=O)NC3CCCCC3)o2)cc1OC`: the inhibition is 2.7%. The figure for `O=C(c1ccccc1)c1cccn1CC(=O)N1CCN(c2ccc(F)cc2)CC1` is 14.7%; for `CCCNC(=O)C1CC(=O)N(c2ccc(OCC(=O)Nc3cccc(C)c3C)cc2)C1` (configuration not stated) it is -4.6%; for `CCOc1ccc(OCC)c(NC(=O)C2CCN(S(=O)(=O)c3c(C)noc3C)CC2)c1` it is 30.8% (active). As to `CCOc1ccc(NC(=O)CCS(=O)(=O)c2cccc3nsnc23)cc1`, the inhibition is -3.1%.

As for `CN(Cc1ccccc1)C(=O)CCNC(=O)Cn1cnc2ccccc2c1=O`, the inhibition was -4.8%. The figure for `Cc1cccc(NC(=O)CN2CCCN(S(=O)(=O)c3ccc(Br)s3)CC2)c1` is 6.3%; for `CCOC(=O)C1CCN(C(=O)C2CCN(S(=O)(=O)c3c(C)noc3C)CC2)CC1` it is 10.6%; for `COc1cccc(NC(=O)C2CCCN2C(=O)OCc2ccccc2)c1` (configuration not stated) it is 0.3%. For `COc1ccccc1N1CCN(c2nc3ccccc3n3nnnc23)CC1`, the inhibition is -3.6%. The figure for `Cc1ccc(-c2nc(CS(=O)CC(=O)NC3CCCC3)c(C)o2)cc1` (configuration not stated) is 1.4%. With `Cc1ccccc1CSc1nnc(Cn2c(=O)sc3ccccc32)n1C` the figure was 5.5%; with `COc1cc(C2C(C(=O)c3ccc(C)o3)=C(O)C(=O)N2Cc2cccnc2)ccc1O` (configuration not stated), 28.1%; with `Cc1ccccc1-n1nnc2c(=O)oc3ccccc3c21`, -2.1%. With `CC1(C)CC(O)C(CCC(O)c2ccccc2)C(C)(C)N1` (configuration not stated) the figure was 6.7%; with `CC(C)Cc1cc(C(=O)Nc2cc(Br)ccc2O)no1`, -1.4%. Take `Nc1scc(-c2ccncc2)c1Cl`: the inhibition is -8.7%. The figure for `NC(=O)CCCC1=NS(=O)(=O)c2ccccc2N1` is -3.9%; for `COC(=O)c1ccc(CN(c2ccccc2OC)S(=O)(=O)c2cccs2)o1` it is -4.4%. Take `Clc1ccc(Cn2ncc3c(NCc4cccnc4)ncnc32)cc1`: the inhibition was -5.1%. The figure for `CCOc1nc(OCC)nc(-n2cc(-c3ccccc3)nn2)n1` is 3%. With `COC(=O)C1=C(C)OC(N)=C(C#N)C1c1cc(OC)ccc1OC` (configuration not stated) the figure was 5.9%; with `O=C(Cc1nn[nH]n1)NCCC1=CCCCC1`, 3.2%. With `CCC1=C(C(=O)OC)C(c2cc(OC)ccc2OC)C(C#N)=C(N)O1` (configuration not stated) the figure was -1.1%; with `CC(NC(=O)COc1ccccc1)C(=O)NC1=NCCS1` (configuration not stated), 5.2%; with `c1ccc(CCn2nnnc2CN2CCN(C3CCCC3)CC2)cc1`, -2.3%.

`Cc1cc(C)c2c(n1)nn1c(N3CCOCC3)cc(C)nc21`: the inhibition is -1.1%. Consider `COc1cc(C2C(C(=O)Nc3ccc(F)cc3)=C(C)Nc3nc(CCCO)nn32)cc(OC)c1OC` (configuration not stated), for which the inhibition is -2.7%. With `Cc1c2cnn(-c3ccccc3)c(=O)c2c(C)n1CCCC(=O)N1CCN(C)CC1` the figure was 0%; with `COc1cc2ccccc2cc1C(=O)Nc1ccc(S(=O)(=O)Nc2cc(C)on2)cc1`, 1.4%.

Regarding `CCOc1cccc(/C(O)=C2/C(=O)C(=O)N(CCOC)C2c2ccncc2)c1` (configuration not stated), the inhibition was -3.8%.

In the case of `O=C(CN1C(=O)CCS(=O)(=O)c2ccccc21)NCc1ccc(F)cc1`, the inhibition was 1.5%. With `COc1ccc(NC(=O)C2CCCN(S(=O)(=O)c3cccc4cccnc34)C2)cc1` (configuration not stated) the figure was -6%; with `CC1=C(C(=O)Nc2ccccc2)C(c2cccs2)C(C#N)=C(SCC#N)N1` (configuration not stated), -2.4%; with `CN1C(=O)c2ccccc2C(C(=O)NCCCN2CCCC2)C1c1c[nH]c2ccccc12` (configuration not stated), -4.5%.

On to `CCOC(=O)N1CCC(NC(=O)Cn2cc3c(n2)CCCCC3)CC1`, for which the inhibition was 0.2%. The figure for `O=C(Nc1cccc(OCC(=O)N2CCOCC2)c1)C1CCCCC1` is -0.9%; for `CCOC(=O)n1c(SCC(=O)N(CC)CC)nc2ccccc21` it is -1.8%; for `Cc1ncn(C23CC4CC(CC(O)(C4)C2)C3)n1` it is 8.2%. With `CCN(CC)CCNC(=O)C1c2ccccc2C(=O)N(C)C1c1cn(C)c2ccccc12` (configuration not stated) the figure was 9.3%; with `COc1cccc(OCC(O)CN2CCN(CCO)CC2)c1` (configuration not stated), 2.6%. For the molecule `CC(=O)Nc1cc(C(=O)O)ccc1S(=O)(=O)c1ccc(Cl)cc1`, the inhibition was -2.1%.

As for `CCOc1ccc(-c2nnn(CC(=O)N3CCN(c4ccc(F)cc4)CC3)n2)cc1OCC`, the inhibition was -1.6%.

Consider `Cc1cc(=O)n2nc(N3CCCC(C(=O)NCCC4=CCCCC4)C3)sc2n1` (configuration not stated), for which the inhibition is 3%. Consider `CCOC(=O)N1CCN(C(=O)c2cnc3n(c2=O)CCS3)CC1`, for which the inhibition was -0.5%. With `COc1ccc(CC(NC(C)=O)C(=O)NC2CCN(C(=O)Nc3ccc(C#N)cc3)CC2)cc1OC` (configuration not stated), the inhibition was 17.9%. On to `N#CCCN1CCN(S(=O)(=O)c2ccc(S(=O)(=O)N3CCCC3)cc2)CC1`, for which the inhibition is 1.9%. The figure for `CCOC(=O)c1oc2c(CN3CCN(C)CC3)c(O)ccc2c(=O)c1-c1ccc(Br)cc1` is -3%; for `Cc1c(NC(=O)C(C)OC(=O)c2cc3c4ccccc4n(C)c3s2)c(=O)n(-c2ccccc2)n1C` (configuration not stated) it is 0.1%; for `CCOc1ccc(OCC)c(NC(=O)CN(C)S(=O)(=O)c2cccc3nsnc23)c1` it is -4.8%. Take `O=C(Cn1nc(Cc2cccnc2)c2ccccc2c1=O)NCC1COc2ccccc2O1` (configuration not stated): the inhibition was -7.3%. The figure for `CCCS(=O)(=O)N1CCCC(C(=O)NCCN2CCCCC2C)C1` (configuration not stated) is 3.4%. The figure for `CCOC(=O)c1cc2cc(-c3c(C(=O)OCC)oc4cc(O)cc(O)c4c3=O)ccc2o1` is 1.4%; for `CC1CN(C(=O)c2ccc3c(c2)OCO3)OC(c2ccccc2)O1` (configuration not stated) it is 5.6%.
